Records with an inconclusive call do not appear. Values without a mark were called inactive. Calls follow the shape of the dose curve; as a rule, active = well fitted cell-killing curve with a large enough effect in the repeat runs; inconclusive = weak or mixed curves, or effect the other way; inactive = no such curve, though single readings can be large or run the other way.
% is scaled to controls: 0 for no effect and ±100 for the full control effect.

A short description of the assay: qHTS assay to identify small molecule antagonists of the retinoid-related orphan receptor gamma (ROR-gamma) signaling pathway - cell viability counter screen (AID 1159520). Also: nearly all actives have a fitted effect of over 50% in size. The settings on record: Tet-on RORgamma CHO cells viability, ATP luminescence, 16 h; series mostly up to 92.4 µM; activity, negative = cytotoxicity: at the top concentration. From the text: U.S. Tox21 Program National Center for Advancing Translational Sciences [NCATS] NIH Chemical Genomics Center [NCGC] U.S. Environmental Protection Agency [EPA] National Institutes of Environmental Health Sciences [NIEHS] National Toxicology Program [NTP] U.S. Food and Drug Administration [FDA] Tox21 Assay Overview: Nuclear steroid hormone receptors are involved in many biological processes including inflammatory responses, cell proliferation, and apoptosis. Environmental factors or compounds disrupting these nuclear receptor pathways and gene expression may promote susceptibility to immunotoxicants and autoimmune diseases. One important group of these expression factors are the retinoid-related orphan receptors. To assess compounds that may interfere with the retinoid-related orphan receptor gamma (ROR-gamma) transcription factor, a cell-based luciferase assay was used. The CHO cell-based assay utilizes a TET-inducible ROR expression factor and ROR response element-LUC reporter gene. Reporter gene activity was induced using Doxycycline Hyclate and measured after 16 hr incubation. Tet-on ROR gamma CHO cells were used to screen against the Tox21 10K compound library for cytotoxicity by measuring the viability of the cells based on the quantitation of the ATP.
Tox21 Assay Protocol Summary: Tet-on ROR gamma CHO cells were dispensed at 1,000 cells in 4 uL of culture medium per well into white wall/solid bottom 1536-well plates using a Multidrop Combi (Thermo Scientific, Waltham, MA) dispenser. Following incubation at 37 C and 5% CO2 for 4 hr, 23 nL of compounds dissolved in DMSO, positive controls or DMSO only were transferred by a Pintool station (Kalypsys, San Diego, CA) and after 2 hr incubation at 37 C, one ul of 1 uM (final concentration) of Doxycycline Hyclate was added to all the wells by using a Flying Reagent Dispenser (FRD) (Aurora Discovery, San Diego, CA). After 16 hr incubation at 37 C and 5% CO2, 5 uL of CellTiter-Glo reagent (Promega Corporation, Madison, WI) was added to each assay plate using FRD. After 30 min incubation at room temperature, luminescence was quantified on a ViewLux plate reader (Perkin Elmer, Waltham, MA).
A general note: qHTS replaces the single test concentration by a dilution series.
For the compound `C[N+](C)(C)CC[N+]1(C)Cc2c(Cl)c(Cl)c(Cl)c(Cl)c2C1`, the “activity, negative = cytotoxicity” value is -3.55% [at 42.5 µM].
On to `O=C(O)c1ccccc1-c1ccc(C(F)(F)F)cc1`, for which the “activity, negative = cytotoxicity” value was 6.49% [at 42.5 µM].
Under `CC(C)(C)OC(=O)N1C[C@@H](F)C[C@H]1C(=O)O` stands -9.48%; under `COc1cc(O)cc(O)c1`, 5.21% [at 42.5 µM].
Take `C#CC(O)C(CC)CCCC` (stereo not given): the “activity, negative = cytotoxicity” value is -9.27%.
For the compound `O=c1[nH]c2ccccc2c(=O)n1CCCl`, the “activity, negative = cytotoxicity” value was -0.7% [at 42.5 µM].
With `NC1CCN(c2cccc(Cl)n2)CC1` the figure was 0.76% [at 42.5 µM]; with `CC1=CC(=O)CCC1`, 0.805%; with `CCCCCCCCCCCCCCCCCC(=O)OCCCCCCCCCCCCCC(C)C`, 11.1%.
Under `NC(N)=NS(=O)(=O)c1ccc(N)cc1` stands 1.62% [at 42.5 µM]; under `[O-][N+](=Nc1ccccc1)c1ccccc1`, 0.894%; under `CC(=O)N[C@@H](CCC(N)=O)C(=O)O`, 0.625% [at 42.5 µM].
Under `CNc1ncnc2nc[nH]c12` stands 15.6%.
Consider `CC1=CC(C)C(C=O)C(C)C1` (stereo not given), for which the “activity, negative = cytotoxicity” value is 0%.
As for `CCCc1ccccc1O`, the “activity, negative = cytotoxicity” value was -12.2%.
Take `OC/C=C/c1ccccc1`: the “activity, negative = cytotoxicity” value is 0.667%.
`c1ccc(SCCSc2ccccc2)cc1`: the “activity, negative = cytotoxicity” value is 0.0296%.
In the case of `CCCc1ccc(N)cc1`, the “activity, negative = cytotoxicity” value is 2.37%.
Turning to `CC(C)c1cccc(O)c1`, the “activity, negative = cytotoxicity” value is 2.27%.
For the compound `CC(=O)NC(Cc1ccccc1)C(=O)O` (stereo not given), the “activity, negative = cytotoxicity” value is -1.89% [at 42.5 µM].
On to `Cc1ccccc1Br`, for which the “activity, negative = cytotoxicity” value is -1.98%.
For the compound `CCCCC1CCCCC(=O)O1` (stereo not given), the “activity, negative = cytotoxicity” value was 9.01%.
Take `N[C@@H](CS)C(=O)O`: the “activity, negative = cytotoxicity” value was -1.4%.
With `CCCCCCCCCCCCCCCCCCOCC(O)CO` (stereo not given), the “activity, negative = cytotoxicity” value is -4.33% [at 42.5 µM].
As to `COc1ccc(N=[N+]([O-])c2ccc(OC)cc2)cc1`, the “activity, negative = cytotoxicity” value was 0.43%.
As for `Oc1ccc2c(c1)OC[C@@H](N1CCC(O)(c3ccc(F)cc3)CC1)[C@H]2O`, the “activity, negative = cytotoxicity” value is 0.788% [at 42.5 µM].
`OC[C@H]1O[C@@H]2O[C@H]3[C@H](O)[C@@H](O)[C@@H](O[C@H]4[C@H](O)[C@@H](O)[C@@H](O[C@H]5[C@H](O)[C@@H](O)[C@@H](O[C@H]6[C@H](O)[C@@H](O)[C@@H](O[C@H]7[C@H](O)[C@@H](O)[C@@H](O[C@H]8[C@H](O)[C@@H](O)[C@@H](O[C@H]9[C@H](O)[C@@H](O)[C@@H](O[C@H]1[C@H](O)[C@H]2O)O[C@@H]9CO)O[C@@H]8CO)O[C@@H]7CO)O[C@@H]6CO)O[C@@H]5CO)O[C@@H]4CO)O[C@@H]3CO`: the “activity, negative = cytotoxicity” value was 5.15% [at 42.5 µM].
For the compound `CCCCCCCCC=O`, the “activity, negative = cytotoxicity” value is -1.57%.
Consider `CCN(CC)S(=O)(=O)c1ccc(C(=O)O)cc1`, for which the “activity, negative = cytotoxicity” value was 0.845% [at 42.5 µM].
On to `O=C(O)c1ccccc1S`, for which the “activity, negative = cytotoxicity” value is 0.693% [at 42.5 µM].
Take `NS(=O)(=O)c1cc2c(cc1C(F)(F)F)NC(Cc1ccccc1)NS2(=O)=O` (stereo not given): the “activity, negative = cytotoxicity” value is 0.445% [at 42.5 µM].
Take `c1ccc2cnncc2c1`: the “activity, negative = cytotoxicity” value was 0.463%.
Regarding `CC(C)(C)CC(C)(C)N`, the “activity, negative = cytotoxicity” value is -5.09%.
`Cc1ccccc1C(=O)O`: the “activity, negative = cytotoxicity” value was 7.22%.
On to `OCCCCCCO`, for which the “activity, negative = cytotoxicity” value was 3.44%.
As to `C#CC(C)(O)CC(C)C` (stereo not given), the “activity, negative = cytotoxicity” value was 0.937%.
As to `CCCCCCCCCCCl`, the “activity, negative = cytotoxicity” value was 7.92%.
Regarding `NC(CS)C(=O)O` (stereo not given), the “activity, negative = cytotoxicity” value was 0.0092% [at 42.5 µM].
On to `O=C(O)C1CCC1`, for which the “activity, negative = cytotoxicity” value was 2.65% [at 42.5 µM].
Regarding `C1=C\CC/C=C\CC/C=C\CC/1`, the “activity, negative = cytotoxicity” value is 2.82%.

The values above are taken from PubChem BioAssay (Tox21).
